From PubChem
Rows were chosen to be rich in hits. Some 5.2% of all compounds tested hit in one or more screens of this group.
Tau ThT inhib: qHTS for Inhibitors of Tau Fibril Formation, Thioflavin T Binding; recombinant tau K18 P301L, heparin-induced fibrillization, ThT fluorescence; 270,000 tested, 2.1% active; AID 1460, 2008; Microtubule-associated protein tau (Homo sapiens), P10636; Potency, µM (series often up to 57.4 µM), without a hit: at the highest dose activity, negative = inhibition, usual class: inhibitors; note: potency is the fitted concentration of half-maximal effect; nearly all actives have a fitted effect of over 55% in size
Target sequence (P10636 561-689 P618L limits assumed): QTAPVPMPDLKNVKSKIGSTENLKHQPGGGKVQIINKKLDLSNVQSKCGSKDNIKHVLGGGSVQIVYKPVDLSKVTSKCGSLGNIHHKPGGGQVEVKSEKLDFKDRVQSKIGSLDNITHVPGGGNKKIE
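In this qHTS, human K18 P301L tau is incubated with compound and heparin for 6 hr at 37 C, and Thioflavin T fluorescence then reports fibril load.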
Sfp inh: qHTS Assay for Inhibitors of Bacillus subtilis Sfp phosphopantetheinyl transferase (PPTase) | Biochemical Sfp PPTase activity, qHTS | Potency, µM, inactives show largest response in the series, negative = inhibition, most hits filed as inhibitors | 310,000 tested, 3.5% active | AID 1490, 2009;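 note: the enzyme is Sfp with the accession as filed and its product quenches rhodamine fluorescence; potency is the fitted concentration of half-maximal effect; 0% = enzyme reaction without inhibitor and -100% = no enzyme wells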
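Buffer: 50 mM Hepes-Na pH 7.6, 10 mM MgCl2, 0.01% Nonidet P-40, 0.01% BSA. Enzyme 15 nM, pre-exposed to compound 15 min; substrates then added and fluorescence change tracked over 30 min.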
Tau fluor cs: Counterscreen qHTS for Inhibitors of Tau Fibril Formation, Fluorescence Polarization; tau K18 P301L Alexa594 fluorescence, heparin fibrillization; Potency, µM (top dose mostly 57.7 µM), for the others: top-dose activity change, negative = decrease; 280,000 tested, 0.93% active; AID 1463, 2008; note: potency is the fitted concentration of half-maximal effect; nearly all actives have a fitted effect of over 55% in size
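Human tau K18 P301L (15 uM unlabeled, 0.24 uM Alexa 594-labeled) in 100 mM sodium acetate pH 7 with 20 uM heparin, 6 hr at 37 C. ThT 30 uM added, 1 hr ambient; Alexa 594 FP and total fluorescence read at 555/632 nm.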
Coupling enz: qHTS Assay for Inhibitors of Fructose-1,6-bisphosphate Aldolase from Giardia Lamblia: Coupling assay counterscreen; 290,000 tested, 0.67% active; coupling enzyme system counterscreen, AmpLite Red fluorescence; AID 2472, 2010; activity change, negative = inhibition, % at 58.2 µM, hits read low; in the data active = activity change below about -30%
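Activity here indicates interference with the coupling reaction, not aldolase inhibition. Compounds at 57.5 uM final met coupling enzymes for 10 min at RT; substrate and AmpLite Red detection followed, with a 525/598 nm fluorescence read after 20 min.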
Tau fibril FP: qHTS for Inhibitors of Tau Fibril Formation, Fluorescence Polarization; Potency, µM (highest dose often 57.7 µM), for the others: top-dose activity, negative = inhibition, most hits filed as inhibitors; K18 P301L tau heparin fibrillization, Alexa594 FP, 6 h; AID 1468, 2008; Microtubule-associated protein tau (Homo sapiens), P10636; 280,000 tested, 0.39% active; note: potency is the fitted concentration of half-maximal effect; nearly all actives have a fitted effect of over 55% in size
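Steps: dispense K18 P301L tau (15 uM plus 0.24 uM Alexa 594 tracer, final) in pH 7 sodium acetate; add compound; add heparin (20 uM final); incubate 6 hr, 37 C; add ThT (30 uM final); after 1 hr ambient, read FP.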
Active calls of the source: *; ? = inconclusive; · = no result given; [ ] = remark or other dose. Unless noted, calls come from the whole dose curve; as a rule, active = well fitted curve in the direction sought with a large enough effect; inconclusive = small, poorly fitted or top-dose-only effect, or another doubt; inactive = no such curve, though single readings can be large; an effect the other way counts as inactive or inconclusive. Unless noted, % is set by controls: 0 for no effect and ±100 for the full control effect.

SMILES | Tau ThT inhib | Sfp inh | Tau fluor cs | Coupling enz | Tau fibril FP
Cc1oc2ccc(O)c(CN3CCCCCC3)c2c1C(=O)Nc1cccc(Cl)c1C | -5% | · | -3% | · | 10%
CC(O)CN(C)C (stereo not drawn) | · | 29% | · | · | ·
Cc1ccc(C(=O)C(OC(=O)c2c(C)cc(=O)oc2C)c2ccccc2)cc1 (stereo not drawn) | -17% | -17% | -14% | 0 | -4%
O=C(CCCN1C(=O)/C(=C/c2ccccc2)SC1=S)Nc1cccc(O)c1 | ? | 0% | 14µM*[quencher] | -1 | ?
O=C(CCCn1c(=O)c2ccccc2n(Cc2ccc(F)cc2Cl)c1=O)NCCc1ccc(Cl)cc1 | -2% | · | -9% | · | -4%
COc1ccc(Cl)cc1NC(=O)c1cc(C)nc2c1c(C)nn2-c1ccccc1 | 4% | · | -17% | · | -17%
C[C@H]1Cc2c(COc3ccccc3)nc3c(c2CO1)CN(S(=O)(=O)c1ccc(Cl)c2nonc12)CC3 | -2%[11.5 µM] | 13% | 5%[11.6 µM] | -3 | 10%[11.6 µM]
O=C(O)c1cc(Cl)c2c(c1)[C@@H]1C=CC[C@@H]1[C@H](c1ccc(S(=O)(=O)N3CCOCC3)cc1)N2 | 11% | ? | 6% | -26 | 5%
Cn1c(SCC(=O)c2ccc3c(c2)OCCO3)nnc1C(F)(F)F | -7% | -14% | -6% | 1 | -9%
C=CCOC(=O)C1=C(C)N(C)C(=O)NC1c1cc2c(cc1Br)OCO2 (stereo not drawn) | -16% | -9% | -9% | 5 | -8%
Cc1ccc(C2C(C(=O)c3cc4ccccc4o3)=C(O)C(=O)N2CCN2CCOCC2)cc1 (stereo not drawn) | · | 6% | · | · | ·
O=C(Cn1c(=O)n(Cc2nc(-c3ccccc3)no2)c(=O)c2cc3c(cc21)OCO3)Nc1ccc(Cl)cc1 | 24% | · | -11% | · | 20µM*
Cc1ccc(/C=C/C(=O)Nc2cccc(S(=O)(=O)N3CCOCC3)c2)o1 | 6% | 13µM* | 5% | -9 | ?
O=C(COc1ccccc1Cl)N1CCN(c2ccc(F)cc2)CC1 | -6% | 4% | -9% | -1 | 4%
CN(C)CC/C=C1\c2cc(F)ccc2CSc2ccccc21 | -9% | 79µM* | 2% | 2 | 3%
O=C(O)C1CCC(NSc2ccccc2[N+](=O)[O-])CC1 (stereo not drawn) | 16µM* | 1% | -19% | 5 | 18µM*
CCOC(=O)c1cnn(-c2cc(Oc3ccccc3C)ncn2)c1N | ? | 50µM* | -14% | 1 | -7%
Brc1ccc(-c2cn3nc4c(nc3n2)CCCC4)cc1 | 18µM* | ? | ? | -7 | ?
CC(=O)N(Cc1ccc(F)cc1)C1=C(NCCc2ccccc2)C(=O)c2ccccc2C1=O | 28µM* | -11% | ? | -47* | ?
Cc1ccc(C)c(N2C(=O)N(Cc3ccccc3C)c3ccccc3S2(=O)=O)c1 | -3% | · | -11% | · | -11%
C/C(=C\c1ccco1)C1C(C#N)=C(N)Oc2n[nH]c(-c3ccccc3)c21 (stereo not drawn) | ? | 79µM* | ? | 1 | -11%
O=[N+]([O-])c1ccccc1-c1ccc(C(=S)N2CCCCC2)o1 | ? | 25µM* | ? | -16 | -12%
Cc1ccc(CNc2ccc3cc(S(=O)(=O)N4CCCCC4)ccc3n2)cc1 | 5% | · | ? | · | -12%
CC(=O)C[C@H](c1ccccc1)c1c(O)c2ccccc2oc1=O | · | 10% | · | 19 | ·
CCOc1ccc(S(=O)(=O)Nc2cc(Sc3ncn[nH]3)c3oc(=O)sc3c2)cc1 | ? | 7.9µM* | ? | 8 | ?
N#C/C(=C\c1cc(O)c(O)c(O)c1)C(N)=O | ? | 3.5µM* | -21% | -49* | -8%
CC(C)CN(C(=O)COC(=O)c1ccc2c(c1)NC(=O)CS2)C1CCS(=O)(=O)C1 (stereo not drawn) | ? | 50µM* | -6% | 0 | -5%
